Shown are actives, neighbours in structure and some others; about 5% of the full set was active somewhere.
TbPYK inhibitor: T. brucei pyruvate kinase inhibition; TbPYK enzyme, Kinase-Glo Plus ATP luminescence, 45 min; Potency, µM (titrated, usually from 76.8 µM), actives largely listed as inhibitors; 410,000 tested, 0.12% active; AID 624173; note: nearly all actives have a fitted effect of over 50% in size
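Luminescent Kinase-Glo Plus end-point after 45 min room-temperature reaction of T. brucei pyruvate kinase started with 130 uM ADP (final). Buffer TEA 50 mM pH 7.2 with KCl, MgCl2, BSA, Tween-20; titration-based qHTS with fitted concentration-effect curves.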
VACV mCherry inh: vaccinia inhibition (mCherry reporter); Vaccinia virus mCherry reporter infection, fluorescence; Potency, µM (series often up to 36.5 µM), hits mostly inhibitors; 310,000 tested, 0.63% active; calls by dose curve; tested in A549 cells; note: nearly all actives have a fitted effect of over 35% in size
Vaccinia Venus: inhibitors of vaccinia virus (Venus reporter). Vaccinia virus Venus reporter expression, fluorescence. Potency, µM (doses to about 36.5 µM), actives largely listed as inhibitors. 330,000 tested, 0.46% active. AID 720580; calls by dose curve; tested in A549 cells; note: nearly all actives have a fitted effect of over 30% in size
HCMV antiviral: blocks human cytomegalovirus replication. HFF cells, HCMV-luciferase reporter, 72 h; active compounds read low. activity change, negative = inhibition, % at 57.5 µM. 410,000 tested, 4.5% active. AID 1259415; in the data active = activity change below about -60%; inconclusive = no clear call, values can overlap the other calls; inactive = above about -39%
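Compounds were evaluated in HFFs infected with an HCMV luciferase reporter virus (MOI 1 PFU/cell). Luciferase in lysates collected 72 h post infection served as the replication measure.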
LmPK inh: LmPK (Leishmania mexicana) enzyme inhibition | Potency, µM (titrated, usually from 57.5 µM), hits mostly inhibitors | 290,000 tested, 0.37% active | purified LmPK, Kinase-Glo ATP luminescence, 1 h | Q27686
Target sequence (Q27686 whole entry, looked up): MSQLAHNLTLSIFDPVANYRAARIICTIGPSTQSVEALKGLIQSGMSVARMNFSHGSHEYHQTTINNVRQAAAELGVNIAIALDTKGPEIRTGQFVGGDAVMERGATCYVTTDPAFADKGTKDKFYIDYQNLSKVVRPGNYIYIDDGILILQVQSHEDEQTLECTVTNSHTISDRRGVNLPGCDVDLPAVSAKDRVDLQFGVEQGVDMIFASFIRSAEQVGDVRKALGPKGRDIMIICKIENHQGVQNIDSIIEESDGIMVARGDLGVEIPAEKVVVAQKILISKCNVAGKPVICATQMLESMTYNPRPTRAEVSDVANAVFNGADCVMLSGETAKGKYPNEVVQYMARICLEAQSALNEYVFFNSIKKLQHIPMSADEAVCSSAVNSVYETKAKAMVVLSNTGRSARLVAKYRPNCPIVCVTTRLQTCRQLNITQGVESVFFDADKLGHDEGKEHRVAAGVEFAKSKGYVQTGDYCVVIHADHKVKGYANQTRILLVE
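Screened at intermediate enzyme activity to detect both inhibitors and activators: LmPK at 0.1 nM, with a 0.5 nM enzyme column as activation reference. PEP 0.5 mM, ADP 0.1 mM; ATP detected by luminescence after 1 h.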
Large screens that a line does not name were inactive. Unless noted, calls come from the whole dose curve; as a rule, active = well fitted curve in the direction sought with a large enough effect; inconclusive = small, poorly fitted or top-dose-only effect, or another doubt; inactive = no such curve, though single readings can be large; an effect the other way counts as inactive or inconclusive.

CCOc1cc(C(=O)NCC(=O)N/N=C/c2sccc2C)cc(OCC)c1OCC	none (no result: VACV mCherry inh, Vaccinia Venus)
CC(=O)SC1CC2=CC(=O)CCC2(C)C2CCC3(C)C(CCC34CCC(=O)O4)C12 (stereo not given)	HCMV antiviral -63
Nc1nc(N)c2cc(Sc3ccc(Cl)cc3)ccc2n1	VACV mCherry inh inconclusive, Vaccinia Venus 6.31µM, HCMV antiviral -76.9 (no result: LmPK inh)
COc1ccccc1CNS(=O)(=O)c1ccc(-c2cc(C)no2)cc1	HCMV antiviral -60 (no result: VACV mCherry inh, Vaccinia Venus)
CCN(CC)CCOCCOc1cc(C)c(Cl)c(C)c1	VACV mCherry inh inconclusive, HCMV antiviral -72
C=CCNC(=O)c1onc(CSc2ccc(F)c(F)c2)c1C(=O)NCC=C	HCMV antiviral -66 (no result: LmPK inh)
CCOC(=O)C1CCN(C(=O)COc2ccc(N(C)S(=O)(=O)c3ccc(C)cc3)cc2)CC1	HCMV antiviral -102.4
O=C(Cc1ccc(Cl)cc1Cl)Nc1ccncc1	HCMV antiviral -66
O=C(/C=C/c1ccc2c(c1)OCCO2)c1ccccc1	LmPK inh 12.6µM (no result: VACV mCherry inh, Vaccinia Venus)
COc1ccc(-c2csc(NCc3ccco3)n2)cc1C	none (no result: VACV mCherry inh, HCMV antiviral)
Cc1oc(-c2ccc(C(=O)NCc3ccccc3)cc2)nc1CN1CCc2ccccc21	none (no result: LmPK inh)
Cc1ncc(CO)c(/C=N/NC(=S)Nc2ccc(F)cc2)c1O	TbPYK inhibitor inconclusive, VACV mCherry inh inconclusive
C#CCOc1ccccc1/C=N/NC(=O)c1ccccc1OCc1ccccc1	HCMV antiviral inconclusive (no result: VACV mCherry inh, Vaccinia Venus)
O=C(Nc1ccccc1N1CCOCC1)c1cccc([N+](=O)[O-])c1	none
O=C(CCCc1ccccc1)Nc1ccccn1	HCMV antiviral inconclusive
CC(/C=N/NC(=O)CSc1nnc(SCc2ccccc2)s1)=C\c1ccco1	none
O=C1CC(C(=O)Nc2ccc(Cl)cc2)S/C(=N\N=C\c2ccco2)N1 (stereo not given)	Vaccinia Venus inconclusive
COc1ccc(-c2cc(C(=O)N/N=C(\C)c3cccnc3)c3cc(C)ccc3n2)cc1OC	none (no result: VACV mCherry inh, Vaccinia Venus)
O=C1OCC2=C1C(c1ccc(F)cc1)c1cc3c(cc1N2)OCO3 (stereo not given)	VACV mCherry inh inconclusive, Vaccinia Venus inconclusive, HCMV antiviral -93
C[C@H](NC(=O)OC(C)(C)C)c1nnc(SCc2c(F)cccc2Cl)o1	HCMV antiviral -78 (no result: LmPK inh)
COCc1cccc(-c2csc(C(O)c3ccc(F)c(F)c3)n2)c1 (stereo not given)	VACV mCherry inh inconclusive, Vaccinia Venus inconclusive (no result: LmPK inh)
Cc1cc(=O)oc2cc(O)cc(O)c12	none (no result: LmPK inh)
Cc1ccc(C)c2c(N)c3c(nc12)CCCCC3 (tested in a mixture with another compound)	HCMV antiviral -70
Cc1ccc(NC(=O)C2CCN(S(=O)(=O)c3ccc4c(c3)OCCCO4)CC2)nc1	HCMV antiviral -63 (no result: LmPK inh)
Cc1ccc(NS(=O)(=O)c2ccc(Cl)c(C(=O)Nc3ccccc3-c3nc4ccccc4[nH]3)c2)cc1C	VACV mCherry inh inconclusive, Vaccinia Venus 10µM, HCMV antiviral -85
Cc1ccn2c(-c3csc(NCc4ccco4)n3)c(C)nc2c1	HCMV antiviral -68.2 (no result: VACV mCherry inh, Vaccinia Venus)
CCc1ccccc1NC(=O)c1cc([N+](=O)[O-])ccc1N1CCOCC1	none
COCCNC(=O)CSc1nc2cc3c(cc2c(=O)n1CCCC(=O)NCCc1ccc(OC)c(OC)c1)OCO3	none
CCc1nc2ccc(F)cc2c(C(=O)NC2CCCCC2C)c1C (stereo not given)	none (no result: TbPYK inhibitor, VACV mCherry inh, Vaccinia Venus)
CCc1nn(CC(=O)Nc2ccc(Br)c(C)c2)c(=N)s1	none
O=C(NC(=S)Nc1ccc(CN2CCOCC2)cc1)c1cc2ccccc2o1	HCMV antiviral -70 (no result: VACV mCherry inh, Vaccinia Venus)
CCc1cccc(C)c1NC(=O)CSc1nc2ccccc2nc1Cc1ccccc1	HCMV antiviral -68 (no result: LmPK inh)
O=C1C2C3C=CC(C3)C2S(=O)(=O)C2C3C=CC(C3)C12 (stereo not given)	none (no result: LmPK inh)
CCc1c(C)sc(NC(=O)c2ccccc2[N+](=O)[O-])c1C(N)=O	none
Nc1nc2c(c(=O)[nH]1)C(c1ccccc1)C1=C(N2)c2ccccc2C1=O (stereo not given)	none (no result: VACV mCherry inh, Vaccinia Venus)
C=CCNC(=S)NN=C1CCCCCCC1	HCMV antiviral -113
COc1ccc(-c2cc3nc(C)c(CCC(=O)N4CCN(c5cccc(Cl)c5)CC4)c(C)n3n2)c(OC)c1	none (no result: LmPK inh)
Cc1cccc(NS(=O)(=O)c2c(C(=O)N3CCCC3)c(C)n(C)c2C)c1	HCMV antiviral active
O=C(/C=C/c1ccco1)NCC(=O)N/N=C/c1ccc([N+](=O)[O-])cc1	TbPYK inhibitor inconclusive (no result: VACV mCherry inh, Vaccinia Venus)
CCc1ccc(Sc2cc(C(=O)NCc3cccc(OC)c3)c3ccccc3n2)cc1	HCMV antiviral inconclusive (no result: LmPK inh)
CCOc1ccccc1N(CC(=O)Nc1c(C)n(C)n(-c2ccccc2)c1=O)S(=O)(=O)c1ccccc1	HCMV antiviral -78 (no result: VACV mCherry inh, Vaccinia Venus)
Cc1ccc(C(=O)COC(=O)COc2ccccc2[N+](=O)[O-])s1	HCMV antiviral -100.6 (no result: LmPK inh)
Cn1c(=O)c2c(ncn2CC(=O)OCC(=O)NCc2ccc(F)cc2)n(C)c1=O	HCMV antiviral -65 (no result: LmPK inh)
COc1ccc(S(=O)(=O)N2CCN(C(=O)c3cc(-c4ccccc4OC)n[nH]3)CC2)cc1	none (no result: VACV mCherry inh, Vaccinia Venus)
COc1ccc2nc(-c3ccccc3)cc(C(=O)OCC(=O)N3CCCCC3)c2c1	HCMV antiviral -62 (no result: VACV mCherry inh, Vaccinia Venus, LmPK inh)
Cc1ccc(-c2c(C(=O)N3CCN(c4cccc(C)c4)C(C)C3)oc(=O)c3ccccc23)cc1 (stereo not given)	HCMV antiviral -70.1 (no result: LmPK inh)
CCCS(=O)(=O)c1nc(S(=O)(=O)c2ccc(C)cc2)c(NC(C)c2ccccc2)s1 (stereo not given)	none (no result: LmPK inh)
CCCCN(C)C(=O)c1nc2ccccn2c1CN1CCN(C(=O)c2cccs2)CC1	none
CC(C)N(C(=O)[C@H]1C[C@H](CC(=O)NCCCN(C)C)C(=O)N2CCc3c([nH]c4cc(-c5ccco5)ccc34)[C@]12C)C(C)C	VACV mCherry inh 10µM, Vaccinia Venus inconclusive (no result: LmPK inh)
Cc1ccc(CSc2nnc(SCC(=O)N/N=C/C=C/c3ccco3)s2)cc1	HCMV antiviral -61.2
CCCN1C(C(=O)c2ccccc2)=C(OC(=O)c2ccc(C)cc2)c2ccccc2S1(=O)=O	HCMV antiviral -84.6 (no result: LmPK inh)
CCCSc1nnc(N2C(=O)C(O)=C(C(=O)c3ccco3)C2c2ccccc2F)s1 (stereo not given)	HCMV antiviral inconclusive (no result: VACV mCherry inh, Vaccinia Venus)
CCSC1=C(C#N)C(c2ccccc2Cl)C(C(=O)c2cccs2)C(O)(C(F)(F)F)N1 (stereo not given)	none (no result: VACV mCherry inh, Vaccinia Venus)
N#C/C(=C(/O)COC(=O)CCC1CCCCC1)c1nc2ccccc2[nH]1	HCMV antiviral -68.8
N#Cc1ccccc1COc1ccc(/C=C/C(=O)O)cc1	TbPYK inhibitor inconclusive, HCMV antiviral -71
COc1ccc(-n2c(O)c(C(C)=NCCCn3ccnc3)c(=O)[nH]c2=O)cc1	HCMV antiviral -65.8 (no result: VACV mCherry inh, Vaccinia Venus)
Brc1ccc(CN2C3=NCCCN3c3ccccc32)cc1	HCMV antiviral inconclusive (no result: VACV mCherry inh, Vaccinia Venus)
